The entries come from a sample that favours hits as a whole.
HTT-AS act = activators of huntingtin-antisense promoter activity; 0.24% of 48,000 active; HEK293 HTT-AS promoter firefly luciferase reporter, 24 h; response scale: percent change from vehicle, -100% = no light; Potency, µM (highest dose often 57.5 µM), actives largely listed as activators; further: nearly all actives have a fitted effect of over 55% in size
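HEK293 cells carrying firefly luciferase reporters were seeded at 2,500 per well in Opti-MEM and cultured for 24 h. They were then treated with compounds at up to 57.5 uM final for 24 h at 37 degrees C before Dual-Glo luminescence readout.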
NTMT1 inh = inhibitors of human N-terminal methyltransferase NTMT1. Q9BV86. NTMT1 MTase-Glo SAH luminescence, purified enzyme. Potency, µM (highest dose often 114 µM), usual class: inhibitors. 2.5% of 59,000 active. AID 1645870; further: nearly all actives have a fitted effect of over 65% in size
Target sequence (Q9BV86 whole entry, looked up): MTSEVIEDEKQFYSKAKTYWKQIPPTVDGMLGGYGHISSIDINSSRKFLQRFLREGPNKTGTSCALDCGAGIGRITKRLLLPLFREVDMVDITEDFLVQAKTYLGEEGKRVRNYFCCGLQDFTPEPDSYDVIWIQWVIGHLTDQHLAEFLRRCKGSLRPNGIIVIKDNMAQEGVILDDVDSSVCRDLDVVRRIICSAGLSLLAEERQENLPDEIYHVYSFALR
HTT prom inh = HTT promoter inhibition; HEK293 HTT promoter firefly luciferase reporter, 24 h; Potency, µM (doses to about 57.5 µM), most hits filed as inhibitors; 0.93% of 48,000 active; AID 1508623; further: nearly all actives have a fitted effect of over 50% in size
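Firefly luciferase readout (Dual-Glo, 10 min RT) after 24 h, 37 °C compound exposure (final up to 57.5 uM) of HEK293 reporter cells cultured 24 h beforehand; PTC124 at 50 uM final as control inhibitor; activity scaled vehicle 0%, zero RLU -100%.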
DYRK1A inh-1 = human DYRK1A kinase inhibition by ATP depletion readout; shares compounds with NTMT1 inh; recombinant DYRK1A, Kinase-Glo ATP depletion luminescence; Potency, µM (doses to about 76.9 µM), hits mostly inhibitors; 80% of 100 active; AID 2705
CLK4 inh-1 = CLK4 kinase inhibition, SAR round 2. 90% of 90 active. shares compounds with NTMT1 inh. AID 493204. recombinant Clk4, Kinase-Glo ATP luminescence, 4.5 h. Potency, µM (series often up to 76.9 µM), hits mostly inhibitors
CLK4 inh-2 = CLK4 kinase inhibition, SAR round 2; Potency, µM, hits mostly inhibitors; 100% of 65 active; shares compounds with NTMT1 inh; AID 504421; Reaction Biology kinase assay, 10 uM ATP; calls by dose curve
DYRK1A inh-2 = inhibitors of human DYRK1A kinase; shares compounds with NTMT1 inh; Reaction Biology kinase assay, 10 uM ATP; Potency, µM, most hits filed as inhibitors; 90% of 65 active; AID 504424;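 active means compounds that showed inhibition of Dyrk1a and received a fitted potency; inactive means compounds that showed no inhibition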
CLK2 inh = CLK2 kinase inhibition; Potency, µM, most hits filed as inhibitors; AID 504427; Reaction Biology kinase assay, 10 uM ATP; 90% of 65 active; shares compounds with NTMT1 inh;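 active means compound that inhibits Clk2 kinase in the dose series, with an IC50 potency reported; inactive means no inhibition seen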
CLK3 inh = CLK3 kinase inhibition. shares compounds with NTMT1 inh. recombinant CLK3 kinase assay, 10 uM ATP. Potency, µM, actives largely listed as inhibitors. 40% of 65 active. AID 504428;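 active means compounds that inhibited Clk3 enough in the ten-dose series to give a half-maximal potency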
DYRK1B inh = DYRK1B kinase inhibition | shares compounds with NTMT1 inh | Recombinant Dyrk1b kinase assay, 10 uM ATP | Potency, µM, actives largely listed as inhibitors | 80% of 65 active;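 active means compounds whose dose response shows an inhibitor phenotype against the kinase Dyrk1b; inactive means compounds showing no inhibitor phenotype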
CLK1 RBC = CLK1 kinase inhibition; shares compounds with NTMT1 inh; recombinant Clk1 kinase assay, 10 uM ATP; Potency, µM, most hits filed as inhibitors; 90% of 65 active;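 active means compounds that block the splicing kinase Clk1 enough to give a fitted half-inhibition concentration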
Sfp qHTS opt = inhibits purified B. subtilis Sfp PPTase; shares compounds with NTMT1 inh; purified Sfp PPTase enzyme activity, qHTS; Potency, µM (top dose mostly 114 µM), actives largely listed as inhibitors; 78% of 230 active; AID 540350
HM489 growth = Sfp PPTase inhibitors: growth inhibition of B. subtilis HM489; shares compounds with NTMT1 inh; B. subtilis HM489 (acpS-) growth, BacTiter-Glo, 5 h; Potency, µM (top dose mostly 114 µM), usual class: inhibitors; 50% of 220 active
Sfp gel opt = inhibits B. subtilis Sfp PPTase in gel assay; Potency, µM (series often up to 250 µM), hits mostly inhibitors; shares compounds with NTMT1 inh; 54% of 220 active; purified Sfp PPTase, gel-based product detection; AID 540355
Sfp inh SAR2 = Sfp phosphopantetheinyl transferase inhibition, SAR round 2; Potency, µM (doses to about 57.1 µM), actives largely listed as inhibitors; AID 602370; shares compounds with NTMT1 inh; purified Sfp enzyme, PPTase activity, qHTS; 87% of 230 active
USP2a K63 = USP2a inhibition confirmed on K63 diubiquitin; Potency, µM (top dose mostly 57.5 µM), usual class: inhibitors; 80% of 30 active; shares compounds with NTMT1 inh; AID 652172; USP2 cleavage of DiUb K63-3IQF, fluorescence kinetic
Casp6 inh = selectivity of USP2a inhibitors: human caspase-6 inhibition. activity change, negative = inhibition, % at 46.1 µM. shares compounds with NTMT1 inh. Caspase 6 enzyme, Caspase-Glo 6 luminescence. 30 tested, under 10 active. AID 652277
HSD17B4 inh = HSD17B4 (human) inhibition, HPGD counter-screen; shares compounds with NTMT1 inh; purified HSD17B4, estradiol/NAD+, NADH fluorescence; Potency, µM (titrated, usually from 57.1 µM), actives largely listed as inhibitors; 10% of 230 active; AID 743187
ALDH1A1 counter = ALDH1A1 (human) inhibition, HPGD counter-screen; shares compounds with NTMT1 inh; recombinant ALDH1A1, NADH fluorescence, propionaldehyde/NAD+; Potency, µM (titrated, usually from 57.1 µM), most hits filed as inhibitors; 93% of 230 active; AID 743195
Target sequence (P00352 whole entry, looked up): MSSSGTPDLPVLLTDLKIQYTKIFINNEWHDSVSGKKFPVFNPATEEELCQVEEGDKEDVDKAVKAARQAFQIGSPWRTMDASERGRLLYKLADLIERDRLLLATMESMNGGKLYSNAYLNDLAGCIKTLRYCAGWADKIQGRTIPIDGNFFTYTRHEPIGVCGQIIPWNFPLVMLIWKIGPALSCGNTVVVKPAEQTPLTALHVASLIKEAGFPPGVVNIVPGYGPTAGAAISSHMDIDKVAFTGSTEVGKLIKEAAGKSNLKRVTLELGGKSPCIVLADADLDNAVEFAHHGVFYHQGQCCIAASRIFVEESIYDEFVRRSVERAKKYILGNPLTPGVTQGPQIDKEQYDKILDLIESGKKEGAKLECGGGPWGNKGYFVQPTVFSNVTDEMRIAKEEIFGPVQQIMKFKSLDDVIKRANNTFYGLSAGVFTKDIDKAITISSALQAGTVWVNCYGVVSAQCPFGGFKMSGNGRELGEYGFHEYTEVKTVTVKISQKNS
NNMT counter = counter-screen for NTMT1 inhibitors: human NNMT inhibition | shares compounds with NTMT1 inh | NNMT MTase-Glo luminescence, SAH detection | Potency, µM (series often up to 57.1 µM), usual class: inhibitors | 10% of 120 active
Hits are given with their value; . = inactive; ? = inconclusive; / = no result shown; ! = not active in a repeat; [ ] = remark or other dose. Unless noted, the call rests on the fitted dose curve; in most records, active means well fitted curve in the direction sought with a large enough effect; inconclusive means small, poorly fitted or top-dose-only effect, or another doubt; inactive means no such curve, though single readings can be large; an effect the other way counts as inactive or inconclusive.

SMILES | HTT-AS act | NTMT1 inh | HTT prom inh | others
Cc1ccnc(NC(=S)N2CCc3ccccc3C2)c1 | / | ? | / | Sfp qHTS opt=9.4µM;HM489 growth=33µM;Sfp gel opt=3.2µM;Sfp inh SAR2=1µM;HSD17B4 inh=.;ALDH1A1 counter=3µM
Cc1cccc(CNc2ncnc3ccc(-c4ccoc4)cc23)c1 | / | . | /
CCc1ccccc1NC(=O)Cn1c(=O)oc2ccccc21 | . | . | .
COc1cc(NC(=O)CCCN2C(=O)CCn3nc(-c4cn(C)c5ccccc45)cc32)cc(OC)c1 | . | . | .
Cc1ccccc1Cn1c(=O)n(CCCCC(=O)NCc2ccc3c(c2)OCO3)c(=O)c2ccccc21 | . | . | .
Cc1ccc(Cn2c(=O)n(CCCCC(=O)NCc3ccccc3Cl)c(=O)c3ccccc32)cc1 | . | . | ?
CCOC(=O)c1cnc2c(ccc3ccccc32)c1Nc1cccc(OC)c1 | .[11.5 µM] | . | .[11.5 µM]
CSc1ccc(CCNc2ncnc3onc(-c4ccc(Cl)cc4)c23)cc1 | . | . | 18µM
Cc1ccc(C)c(Cn2c(=O)n(CCCCC(=O)NCc3ccc4c(c3)OCO4)c(=O)c3ccccc32)c1 | . | 89µM | .
Fc1cc(Nc2nc(-c3ccncc3)nc3ccccc23)ccc1-c1cccc(C(F)(F)F)c1 | / | . | /
CC(C)(O)C1CC=C(C(=O)OCC2OC(Oc3c(O)cc(C(=O)O)cc3O)C(O)C(O)C2O)CC1 (stereo not given) | / | . | /
OCc1ccc(-c2ccc(-c3ccc(CO)s3)o2)s1 | . | ? | . | NNMT counter=.
CNC(=O)c1ccccc1Nc1nc(Nc2ccc3c(c2OC)CCCC(N2CCN(CCO)CC2)C3)ncc1Cl (stereo not given) | / | . | /
Cc1ccc(Cl)cc1NC(=O)C(=O)NCCc1sc(-c2ccc(F)cc2)nc1C | . | . | .
Nc1c(S(=O)(=O)c2ccccc2)c2nc3ccccc3nc2n1-c1ccc(F)cc1 | / | . | /
CN1CCCC1CCNc1ncnc2ccc(-c3ccc4c(c3)OCO4)cc12 (stereo not given) | / | . | / | DYRK1A inh-1=4.12µM;CLK4 inh-2=7.09;DYRK1A inh-2=5.58µM;CLK2 inh=8.56µM;CLK3 inh=.;DYRK1B inh=8.23µM;CLK1 RBC=5.19µM
CCCNC(=O)c1cc2n(n1)CCCN(Cc1ccc(C)cc1)C2=O | . | . | .
Cc1ccc(CSCC(=O)N2CCN(c3cc(Cl)ccc3C)CC2)cc1 | . | . | .
C(=Nc1cccnc1)c1cccs1 | / | . | /
Cc1ccnc(NC(=S)NC2CCN(c3cccc(C(F)(F)F)c3)CC2)c1 | / | / | / | Sfp qHTS opt=?;HM489 growth=?;Sfp gel opt=?;Sfp inh SAR2=?;HSD17B4 inh=24.1µM;ALDH1A1 counter=19.2µM
Cc1ccc(NCc2cccn2-c2nnc(N3CCC(C(=O)NCCC(C)C)CC3)s2)cc1 | . | ? | ?
CN(C)CCNc1ncnc2ccc(-c3ccc4c(c3)OCO4)cc12 | / | ? | / | DYRK1A inh-1=1.64µM;CLK4 inh-2=1.94;DYRK1A inh-2=1.39µM;CLK2 inh=15µM;CLK3 inh=.;DYRK1B inh=7.34µM;CLK1 RBC=4.16µM
CCC(c1ccc(O)cc1)C(CC)c1ccc(O)cc1 (stereo not given) | . | ? | ?
CC1=CC2=C(C)C(=O)C(C)(O)C(O)C2CO1 (stereo not given) | / | . | /
Cc1ccnc(NC(=S)N2CCNCC2)c1 | / | ? | / | Sfp qHTS opt=.;HM489 growth=?;Sfp gel opt=.;Sfp inh SAR2=14µM;HSD17B4 inh=.;ALDH1A1 counter=27µM
SMILES | HTT-AS act | NTMT1 inh | HTT prom inh | others
Cc1ccc(S(=O)(=O)Nc2cnccc2C(=O)Nc2nc(-c3ccc(-c4ccccc4)cc3)cs2)cc1 | / | . | / | USP2a K63=1.7µM;Casp6 inh=.
CC(=O)Nc1sc2c(c1-c1ccc(C#N)cc1)CCNC2 | / | . | /
COc1cc2c(NC3CCN(C(C)C)CC3)nc(C3CCCCC3)nc2cc1OCCCN1CCCC1 | . | ? | . | NNMT counter=?
CC(C)=C/C=C\[C@H](C)[C@H]1CC[C@]2(C)C[C@@H]3C(C)=CC(=O)C3/C(CO)=C\C[C@@H]12 (stereo not given in full) | / | . | /
COc1cc(C(C)=O)ccc1OCCCN1CCC(c2noc3cc(F)ccc23)CC1 | . | ? | .
Cc1nc(CNc2ncnc3ccc(-c4ccoc4)cc23)cs1 | / | ? | / | DYRK1A inh-1=3.7µM
S=C(Nc1cc(Cl)ccn1)N1CCN(c2ccc3ccccc3n2)CC1 | / | ? | / | Sfp qHTS opt=?;HM489 growth=26µM;Sfp gel opt=?;Sfp inh SAR2=7.2µM;HSD17B4 inh=.;ALDH1A1 counter=.
CCN(Cc1cccs1)c1ncnc2ccc(-c3ccc4c(c3)OCO4)cc12 | / | ? | / | DYRK1A inh-1=0.16µM;CLK4 inh-2=0.014;DYRK1A inh-2=0.038µM;CLK2 inh=0.45µM;CLK3 inh=6.2µM;DYRK1B inh=0.23µM;CLK1 RBC=0.014µM

Source: PubChem
